Laboratory results from PubChem BioAssay (NCI).
This is part of a sample that, as a whole, favours compounds with a hit. Of some 83,000 tested, about 20% had one in any assay.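 The endpoint reported here, percent growth, reads 100 for growth as untreated, 0 for no net growth and -100 for all cells dead.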 Calls of active or inactive are those of the source. The calls were made as follows: active = growth percent below 10; inactive = the rest.

These compounds were tested on HT29 colon (assay: NCI-60 one-dose screen, 48 h (100 = growth as untreated, 0 = no growth, -100 = all killed)). Conditions: 10 µM unless noted.

SMILES | growth
CC(=O)OC[C@]12CC[C@@H](c3cn(Cc4ccc(Cn5cc([C@@H]6CC[C@]7(COC(C)=O)CC[C@]8(C)[C@H](CC[C@@H]9[C@@]%10(C)CC[C@H](OC(C)=O)C(C)(C)[C@@H]%10CC[C@]98C)[C@@H]67)nn5)cc4)nn3)[C@@H]1[C@H]1CC[C@@H]3[C@@]4(C)CC[C@H](OC(C)=O)C(C)(C)[C@@H]4CC[C@@]3(C)[C@]1(C)CC2 | 97.2% (inactive)
Cc1c(Br)cccc1NC(=O)c1sc2nc3c(cc2c1N)CN(Cc1ccccc1)CC3 | 0.812% (active)
COc1cccc(C(=O)OCCn2nc3c4c(cccc42)C(=O)c2ccccc2-3)c1O | 79.3% (inactive)

The compounds below were run on SNB-75 CNS in the same assay as above. Conditions: 10 µM unless noted.

SMILES | growth
CCc1ccc(OCc2ccccc2C(=O)Nc2ccc3nc(C)cc(N)c3c2)cc1 | -95.1% (active)
Nc1cccc(C(=O)Nc2ccc3c(O)c(N=Nc4ccc(N=Nc5ccc(S(=O)(=O)O)cc5)cc4)c(S(=O)(=O)O)cc3c2)c1 | 87.9% (inactive)
COc1cc(NCC(=O)Nc2cc(Nc3cccc(C(F)(F)F)c3)ncn2)c(Cl)c(OC)c1Cl | 83.4% (inactive)
CC1CCCN(CCCCCOc2ccc3oc4ccccc4c(=O)c3c2)C1 (stereo not given) | 75.8% (inactive)
CCCn1c(N)c(C(N)=O)sc1=S | 82.9% (inactive)
CCOC(=O)c1sc(/N=C2\NC(=O)/C(=C/c3ccc(N4CCN(C)CC4)cc3)S2)nc1C | 101% (inactive)
CN(C)C1=NCCN1 | 75.8% (inactive)
CCOC(=O)c1ccc(Nc2ncnc3ccc(NC(=O)c4ccccc4)cc23)cc1 | 77.9% (inactive)
N#CC1C(c2ccc(Cl)cc2)=Nc2c(c(-c3ccccc3)nn2-c2ccccc2)C12C(=O)Nc1ccc(Cl)cc12 (stereo not given) | 45.8% (inactive)
C#C[C@@]1(O)[C@@H](CO)O[C@@H](n2ccc3c(N)ncnc32)[C@@H]1O | -25.6% (active)
CN(C)CCCn1c2c(c3cc(-c4cccc(S(N)(=O)=O)c4)ccc3c1=O)C(=O)c1ccccc1-2 | 59.1% (inactive)
C=C1C(=O)O[C@H]2[C@H]1CC/C(COC(=O)/C=C/c1cccnc1)=C\CC[C@@]1(C)O[C@@H]21 | 72.2% (inactive)
C#C[C@@]1(O)[C@@H](CO)O[C@@H](n2cc(Cl)c3c(N)ncnc32)[C@@H]1O | -42.4% (active)
CCOc1ccc(C2N(c3cc(OC)c(OC)c(OC)c3)C(=O)C2(F)F)cc1 (stereo not given) | 55.9% (inactive)
O=C1C(Cl)=C(NCCCN(CCCNC2=C(Cl)C(=O)c3ccccc3C2=O)C2=C(Cl)C(=O)c3ccccc3C2=O)C(=O)c2ccccc21 | 104% (inactive)
COc1ccc(-c2nc(C#N)c(NCC(c3ccc(Cl)cc3)N3CCCCC3)o2)cc1 (stereo not given) | 91% (inactive)
Cc1nc2sc(C(=O)Nc3ccccc3)c(N)c2cc1C(C)O (stereo not given) | 30.9% (inactive)
O=C1CCC23OC(c4ccccc4N12)C(O)C(O)C3O (stereo not given) | 113% (inactive)
C=C1C(=O)O[C@H]2[C@H]1CC/C(COC(=O)CCCCC(=O)OC/C1=C/CC[C@@]3(C)O[C@H]3[C@H]3OC(=O)C(=C)[C@@H]3CC1)=C\CC[C@@]1(C)O[C@@H]21 | 79.2% (inactive)

SMILES | growth
CC[C@]12C=CCN3CC[C@@]4(c5cc(NC(=O)CCC(=O)O[C@H]6CC[C@H]7[C@@H]8CC[C@H]9CC(=O)CC[C@]9(C)[C@H]8CC[C@]67C)c(OC)cc5N(C)[C@H]4[C@@](O)(C(=O)OC)[C@@H]1OC(C)=O)[C@@H]32 | 57.1% (inactive)
N#CC(C#N)=C1NC(c2ccccc2)=C(c2ccccc2)C(c2ccccc2Cl)=C1C#N | 107% (inactive)
CCCCCCCCCCCCCC1=NCC[N+]1(CCO)Cc1ccccc1 (stereo not given) | 66% (inactive)
Cc1cc(C)n(-c2nc(-c3cccs3)c(C#N)c(=O)[nH]2)n1 | 89.2% (inactive)
COc1ccc(C2C(c3ccccc3)C(=O)N2c2cc(OC)c(OC)c(OC)c2)cc1I (stereo not given) | 57.5% (inactive)
CC(C)(C)c1ccc2oc(=O)n(SC(Cl)(Cl)Cl)c2c1 | 98.1% (inactive)
CCOC(=O)c1c(C)nc2c(c1N)/C(=C/c1ccccn1)C(=O)N2Cc1ccccc1 | 68.6% (inactive)
O=C(Nc1cccc(-c2cccc(F)c2)c1)C1CCN(Cc2cccc3cccnc23)CC1 | 53.6% (inactive)
COc1ccc(C(C)c2cc(OC)c(OC)c(OC)c2)cc1 (stereo not given) | 38.2% (inactive)
Cc1ccc(SC2c3ccc(C)cc3Oc3nc(N)c(C#N)c(N)c32)cc1 (stereo not given) | 73.2% (inactive)
COC(=O)/C=C/c1cc(OC)c2c(c1)[C@@H](C(=O)OC)[C@H](c1ccc(OC)c(OC)c1)O2 | -3.43% (active)
C#CCN(CCCOc1ccc(Cl)cc1Cl)CCCSC(=O)CCCCCN1/C(=C\C=C2/CCCC(/C=C/C3=[N+](CCCCCC(=O)[O-])c4ccccc4C3(C)C)=C2Cl)C(C)(C)c2ccccc21 | 42.4% (inactive)
O=C1NCc2ccc3c(-c4cccc(Cl)c4)c[nH]c3c21 | 13.2% (inactive)
O=C(/C(=C\c1c(-c2ccccc2)[nH]c2ccccc12)S(=O)(=O)c1ccccc1)c1ccccc1 | 45.4% (inactive)
N#Cc1c(-c2ccc(F)cc2)nc(N=Nc2c(O)[nH]c3ccccc23)nc1N1CCOCC1 | 22.5% (inactive)
CC(=O)OC[C@]12CC[C@@H](c3cn(Cc4ccc(Cn5cc([C@@H]6CC[C@]7(COC(C)=O)CC[C@]8(C)[C@H](CC[C@@H]9[C@@]%10(C)CC[C@H](OC(C)=O)C(C)(C)[C@@H]%10CC[C@]98C)[C@@H]67)nn5)cc4)nn3)[C@@H]1[C@H]1CC[C@@H]3[C@@]4(C)CC[C@H](OC(C)=O)C(C)(C)[C@@H]4CC[C@@]3(C)[C@]1(C)CC2 | 105% (inactive)
Cc1c(Br)cccc1NC(=O)c1sc2nc3c(cc2c1N)CN(Cc1ccccc1)CC3 | -9.13% (active)
COc1cccc(C(=O)OCCn2nc3c4c(cccc42)C(=O)c2ccccc2-3)c1O | 22.8% (inactive)
